Over roughly 16,000 sequences, “rpm ratio (pull-down/input)” has its median near 0.5; the highest 2% begin near 5.5. The full list was thinned out, with the highest values kept by preference.

This assay addresses T1, MBP-FoxP3dN (Mus musculus, UniProt Q99JB6 188-423).
T1 sequence: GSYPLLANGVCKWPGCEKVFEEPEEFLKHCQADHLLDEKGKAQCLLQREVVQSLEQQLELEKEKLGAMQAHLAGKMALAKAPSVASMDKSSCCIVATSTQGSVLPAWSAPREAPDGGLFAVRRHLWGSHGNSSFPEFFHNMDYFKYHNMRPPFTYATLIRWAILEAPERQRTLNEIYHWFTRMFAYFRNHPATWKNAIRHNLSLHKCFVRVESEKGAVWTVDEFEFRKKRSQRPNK
Description: PD-seq (MBP pull-down with sequencing); 20 mM Tris-HCl pH 7.5, 100 mM NaCl, 1.5 mM MgCl2, 0.4 uM protein, 0.1 uM dsDNA library, 30 min, room temperature, amylose pull-down; high values mean tight binding. The settings on record: protein: recombinant; tags: His6-MBP; chain copies: 2; dsDNA, one strand shown. An outline of the steps:
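Binding is the reads-per-million enrichment of pull-down relative to input, pooled across replicates. For this, 0.4 µM His6-MBP-tagged mouse FoxP3 or FoxP1 fragment lacking the N-terminus, made in E. coli, was incubated with 0.1 µM Klenow-filled double-stranded degenerate DNA library for 30 min at room temperature in Tris pH 7.5 buffer with NaCl and MgCl2. Complexes bound to amylose resin were washed three times before proteinase K released the DNA for PCR barcoding and Illumina sequencing.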
“GATGATTGTTCTCCCAGCTGATGAATTCCTATCGTCGAGTAAACAAATTTTCCTAATCTTTCTGTTCAAGCGCCATCTAC”: the binding signal is 0.382 RPM ratio (pull-down/input). For “GATGATTGTTCTCCCAGCTGATGAATTACTTAACTCGAGTAAACAAATTTTCCTAATCTTTCTGTTCAAGCGCCATCTAC” the value was 0.277 RPM ratio (pull-down/input); for “GATGATTGTTCTCCCAGCTGATGAATTTGAGTAGTCGAGTAAACAAATTTTCCTAATCTTTCTGTTCAAGCGCCATCTAC”, 0.778 RPM ratio (pull-down/input); for “GATGATTGTTCTCCCAGCTGATGAATTTCCACGATCGAGTAAACAAATTTTCCTAATCTTTCTGTTCAAGCGCCATCTAC”, 0.211 RPM ratio (pull-down/input).

Turning to “GATGATTGTTCTCCCAGCTGATGAATTTTGTCATTCGAGTAAACAAATTTTCCTAATCTTTCTGTTCAAGCGCCATCTAC”, the binding signal is 4.89 RPM ratio (pull-down/input). With “GATGATTGTTCTCCCAGCTGATGAATTCGGACCATCGAGTAAACAAATTTTCCTAATCTTTCTGTTCAAGCGCCATCTAC”, the binding signal is 0.399 RPM ratio (pull-down/input). For “GATGATTGTTCTCCCAGCTGATGAATTGATGACATCGAGTAAACAAATTTTCCTAATCTTTCTGTTCAAGCGCCATCTAC” the value was 1.05 RPM ratio (pull-down/input); for “GATGATTGTTCTCCCAGCTGATGAATTAGTTTGTTCGAGTAAACAAATTTTCCTAATCTTTCTGTTCAAGCGCCATCTAC”, 6.22 RPM ratio (pull-down/input); for “GATGATTGTTCTCCCAGCTGATGAATTTTATGACTCGAGTAAACAAATTTTCCTAATCTTTCTGTTCAAGCGCCATCTAC”, 0.491 RPM ratio (pull-down/input). For “GATGATTGTTCTCCCAGCTGATGAATTTTGCCTCTCGAGTAAACAAATTTTCCTAATCTTTCTGTTCAAGCGCCATCTAC”, the binding signal is 5.78 RPM ratio (pull-down/input). Consider “GATGATTGTTCTCCCAGCTGATGAATTAGGACGCTCGAGTAAACAAATTTTCCTAATCTTTCTGTTCAAGCGCCATCTAC”, for which the binding signal was 0.484 RPM ratio (pull-down/input). Turning to “GATGATTGTTCTCCCAGCTGATGAATTTTATTACTCGAGTAAACAAATTTTCCTAATCTTTCTGTTCAAGCGCCATCTAC”, the binding signal was 1.04 RPM ratio (pull-down/input). With “GATGATTGTTCTCCCAGCTGATGAATTTTTTGGCTCGAGTAAACAAATTTTCCTAATCTTTCTGTTCAAGCGCCATCTAC”, the binding signal was 0.204 RPM ratio (pull-down/input).

Consider “GATGATTGTTCTCCCAGCTGATGAATTTTTTATCTCGAGTAAACAAATTTTCCTAATCTTTCTGTTCAAGCGCCATCTAC”, for which the binding signal was 0.243 RPM ratio (pull-down/input). For “GATGATTGTTCTCCCAGCTGATGAATTATGCATCTCGAGTAAACAAATTTTCCTAATCTTTCTGTTCAAGCGCCATCTAC” the value was 7.47 RPM ratio (pull-down/input). Regarding “GATGATTGTTCTCCCAGCTGATGAATTCTCCGCCTCGAGTAAACAAATTTTCCTAATCTTTCTGTTCAAGCGCCATCTAC”, the binding signal was 0.428 RPM ratio (pull-down/input). The result for “GATGATTGTTCTCCCAGCTGATGAATTGATTTGTTCGAGTAAACAAATTTTCCTAATCTTTCTGTTCAAGCGCCATCTAC” reads 3.85 RPM ratio (pull-down/input); that for “GATGATTGTTCTCCCAGCTGATGAATTTTGTGTATCGAGTAAACAAATTTTCCTAATCTTTCTGTTCAAGCGCCATCTAC”, 6.55 RPM ratio (pull-down/input). The result for “GATGATTGTTCTCCCAGCTGATGAATTTGTTTTGTCGAGTAAACAAATTTTCCTAATCTTTCTGTTCAAGCGCCATCTAC” reads 7.57 RPM ratio (pull-down/input); that for “GATGATTGTTCTCCCAGCTGATGAATTCCGCCTTTCGAGTAAACAAATTTTCCTAATCTTTCTGTTCAAGCGCCATCTAC”, 5.55 RPM ratio (pull-down/input). Turning to “GATGATTGTTCTCCCAGCTGATGAATTTTTTGCATCGAGTAAACAAATTTTCCTAATCTTTCTGTTCAAGCGCCATCTAC”, the binding signal is 1.37 RPM ratio (pull-down/input). On to “GATGATTGTTCTCCCAGCTGATGAATTAAGCAGCTCGAGTAAACAAATTTTCCTAATCTTTCTGTTCAAGCGCCATCTAC”, for which the binding signal was 1.33 RPM ratio (pull-down/input).

Take “GATGATTGTTCTCCCAGCTGATGAATTTTTATTCTCGAGTAAACAAATTTTCCTAATCTTTCTGTTCAAGCGCCATCTAC”: the binding signal is 0.391 RPM ratio (pull-down/input). For “GATGATTGTTCTCCCAGCTGATGAATTTAAGGATTCGAGTAAACAAATTTTCCTAATCTTTCTGTTCAAGCGCCATCTAC” the value was 0.302 RPM ratio (pull-down/input). For “GATGATTGTTCTCCCAGCTGATGAATTGGGTGGTTCGAGTAAACAAATTTTCCTAATCTTTCTGTTCAAGCGCCATCTAC” the value was 0.736 RPM ratio (pull-down/input). For “GATGATTGTTCTCCCAGCTGATGAATTTTTGTTGTCGAGTAAACAAATTTTCCTAATCTTTCTGTTCAAGCGCCATCTAC” the value was 3.24 RPM ratio (pull-down/input); for “GATGATTGTTCTCCCAGCTGATGAATTCTCCCACTCGAGTAAACAAATTTTCCTAATCTTTCTGTTCAAGCGCCATCTAC”, 0.246 RPM ratio (pull-down/input); for “GATGATTGTTCTCCCAGCTGATGAATTAGTTTACTCGAGTAAACAAATTTTCCTAATCTTTCTGTTCAAGCGCCATCTAC”, 5.83 RPM ratio (pull-down/input). Take “GATGATTGTTCTCCCAGCTGATGAATTCCGCCACTCGAGTAAACAAATTTTCCTAATCTTTCTGTTCAAGCGCCATCTAC”: the binding signal is 6.15 RPM ratio (pull-down/input). For “GATGATTGTTCTCCCAGCTGATGAATTTCCGTGCTCGAGTAAACAAATTTTCCTAATCTTTCTGTTCAAGCGCCATCTAC” the value was 0.332 RPM ratio (pull-down/input); for “GATGATTGTTCTCCCAGCTGATGAATTGTTGTGTTCGAGTAAACAAATTTTCCTAATCTTTCTGTTCAAGCGCCATCTAC”, 6.09 RPM ratio (pull-down/input); for “GATGATTGTTCTCCCAGCTGATGAATTCCAGCTGTCGAGTAAACAAATTTTCCTAATCTTTCTGTTCAAGCGCCATCTAC”, 0.355 RPM ratio (pull-down/input). For “GATGATTGTTCTCCCAGCTGATGAATTGATCGACTCGAGTAAACAAATTTTCCTAATCTTTCTGTTCAAGCGCCATCTAC” the value was 0.33 RPM ratio (pull-down/input).

(Values after PMC12820563, “FoxP3 forms a head-to-head dimer in vivo and stabilizes its multimerization on adjacent microsatellites”.)
